CRE-bla Fsk: Cell signaling CRE-BLA (Fsk stim); CHO CRE-bla reporter (cAMP response element driving beta-lactamase), forskolin EC10, beta-lactamase ratio; Potency, µM (highest dose often 38.2 µM), for the others: at the top dose activity change, negative = inhibition, usual class: activators; hit rate 2.5% among 71,000; AID 662, 2007; active = well fitted activation curve with a large enough effect in the signal ratio, with a control signal flat, not every such curve was filed as active; inconclusive = small, poorly fitted or top-dose-only effect, or effect the other way, or a change in a side signal; the % refers to the signal ratio; note: potency is the fitted concentration of half-maximal effect; % of control where 0% means no effect
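CHO CRE-bla cells, overnight plating in Opti-MEM with 0.5% dialyzed FBS; cpd titration + EC10 NKH 477, 3 h 37 °C; CCF4 2 h RT; ex 405/em 460 vs 530 ratio → %Activity, AC50.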
4MU fluor: qHTS Assay for Spectroscopic Profiling in 4-MU Spectral Region; hit rate 11% among 59,000; max dye-equivalent concentration, M; compound autofluorescence, 340/450 nm, 4-MU equivalents; stronger effect = higher value; in the data active = max dye-equivalent concentration above about 10 nM; inconclusive = mostly about 1.1 nM to 9.6 nM
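Compounds in 100 mM Tris, pH 8.0, incubated 15 min at room temperature, then fluorescence read at 340 nm excitation/450 nm emission. Signal converted to 4-MU dye-equivalent concentration using an on-plate six-point 4-MU standard curve.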
A350 autofl: qHTS Assay for Spectroscopic Profiling in A350 Spectral Region | max dye-equivalent concentration, M | Compound autofluorescence, 340/450 nm, Alexa 350 dye-equivalents; stronger effect = higher value | hit rate 11% among 59,000 | AID 590, 2007; in the data active = max dye-equivalent concentration above about 10 nM; inconclusive = mostly about 1.1 nM to 9.6 nM
AID923: qHTS Assay for Allosteric/Competitive Inhibitors of Caspase-1: Spectroscopic Profiling in AFC Spectral Region; hit rate 1.1% among 75,000; compound fluorescence, AFC spectral region (405/520 nm); Potency, µM (series often up to 57.5 µM), inactives show at the highest dose fluorescence increase, hits mostly activators; note: potency is the fitted concentration of half-maximal effect; 0% is about no effect
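Titrations up to 57 uM read every 20 sec for 3 min (405/520 nm) with 50 nM caspase 1 and 5 uM Ac-WEHD-AFC, pH 7.5 HEPES buffer. Fluorescence-vs-time intercept gave baseline, scaled against on-plate AFC standard.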
HSD17B inh: qHTS Assay for Inhibitors of HSD17B4, hydroxysteroid (17-beta) dehydrogenase 4. recombinant HSD17B10, NADH fluorescence kinetic. Potency, µM (doses to about 57.1 µM), inactives show at the top dose activity change, negative = inhibition, most hits filed as inhibitors. hit rate 7.6% among 75,000. AID 893, 2007;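 note: the protocol describes HADH2 (HSD17B10) and not the HSD17B4 of the title; potency is the fitted concentration of half-maximal effect; % is set by controls: 0 for no effect and ±100 for the full control effect; nearly all actives have a fitted effect of over 70% in size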
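His-tagged E. coli-expressed HADH2 at 20 nM in 100 mM Tris-HCl pH 9.0 with 0.01 % Tween-20, preincubated 15 min with compound at room temperature. Reaction with 1 mM NAD+ and 90 uM beta-hydroxybutyryl coenzyme A; NADH fluorescence (360/450 nm) read kinetically over 4 min, last minus first point.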
HADH2 inh: qHTS Assay for Inhibitors of HADH2 (Hydroxyacyl-Coenzyme A Dehydrogenase, Type II); recombinant HADH2, NADH fluorescence, beta-hydroxybutyryl-CoA; 3-hydroxyacyl-CoA dehydrogenase type-2 (Homo sapiens), Q99714; hit rate 3.4% among 73,000; Potency, µM (series often up to 57.1 µM), for inactives: at the top dose activity change, negative = inhibition, most hits filed as inhibitors; note: potency is the fitted concentration of half-maximal effect; % is set by controls: 0 for no effect and ±100 for the full control effect; nearly all actives have a fitted effect of over 60% in size
Target sequence (Q99714 whole entry, looked up, one chain of several): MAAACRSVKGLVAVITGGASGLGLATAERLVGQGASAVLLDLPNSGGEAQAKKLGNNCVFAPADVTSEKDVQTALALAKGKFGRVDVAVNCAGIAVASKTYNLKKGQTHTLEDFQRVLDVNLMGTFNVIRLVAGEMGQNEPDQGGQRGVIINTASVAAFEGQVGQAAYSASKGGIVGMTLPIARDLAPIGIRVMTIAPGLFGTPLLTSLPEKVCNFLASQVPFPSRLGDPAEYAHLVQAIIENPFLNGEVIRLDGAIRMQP
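His-tagged recombinant enzyme from E. coli, 20 nM, preincubated 15 min RT with compound; reaction started with 1 mM NAD+ and 90 uM beta-hydroxybutyryl-CoA in 100 mM Tris-HCl pH 9.0. NADH fluorescence (ex 360/em 450) read over 4 min; last-minus-first difference.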
* = called active by the depositor; [ ] = remark or other dose. This is a sample that favours compounds with a hit; in the whole collection about 14% have one here. Unless noted, calls come from the whole dose curve; as a rule, active = well fitted curve in the direction sought with a large enough effect; inconclusive = small, poorly fitted or top-dose-only effect, or another doubt; inactive = no such curve, though single readings can be large; an effect the other way counts as inactive or inconclusive.

Screening O=C(Nc1sc2c(c1C(=O)NC1CC1)CCCCCC2)c1ccco1 returned CRE-bla Fsk inconclusive, 4MU fluor 1.3e-07M*, A350 autofl 1.3e-07M*, AID923 1%, HSD17B inh inconclusive and HADH2 inh inconclusive.
`Cc1nn(-c2ccccc2)c2[nH]c(=O)c(CNc3ccc(N4CCOCC4)cc3)cc12` gave CRE-bla Fsk inconclusive, 4MU fluor inactive, A350 autofl inactive, AID923 2%, HSD17B inh -16% and HADH2 inh -3%.
`CCCN1Cc2cccc(C(N)=O)c2C1=O` gave CRE-bla Fsk 13%, 4MU fluor inactive, A350 autofl inactive, AID923 -2%, HSD17B inh 5% and HADH2 inh -1%.
`CCC(=O)N(Cc1cc2ccccc2[nH]c1=O)C(C)C` gave CRE-bla Fsk -3%, 4MU fluor inactive, A350 autofl inactive, AID923 1%, HSD17B inh -28% and HADH2 inh 2%.
For COC(=O)[C@@H]1CC[C@H](C)[C@@H](c2ccc(C)cc2)N1C(=O)c1ccc(/C=N\O[C@@H](C)c2cc(-c3c(C)cc(C)cc3C)no2)cc1 the results were AID923 5%[11.5 µM], HSD17B inh 2%[11.4 µM] and HADH2 inh 3%[11.4 µM].
Screening CCC(=O)O[C@@H]1[C@H](C)O[C@H](O[C@H]2[C@@H](N(C)C)[C@H](O)[C@@H](O[C@@H]3[C@@H](CC=O)C[C@@H](C)[C@@H](O)/C=C\C=C/C[C@@H](C)OC(=O)C[C@@H](OC(=O)CC)[C@H]3OC)O[C@H]2C)C[C@]1(C)O returned CRE-bla Fsk 5%[17.1 µM], 4MU fluor inactive, A350 autofl inactive, AID923 -3%[25.7 µM], HSD17B inh 7%[25.6 µM] and HADH2 inh 11%[25.6 µM].
For O=C(c1ccccc1C(F)(F)F)N1CCN(S(=O)(=O)c2ccccc2)CC1 the results were CRE-bla Fsk inconclusive, 4MU fluor 1.6e-08M*, A350 autofl 2e-08M*, AID923 -1%, HSD17B inh 9% and HADH2 inh -2%.
`CCOC(=O)c1cc(-c2ccccc2)sc1N` gave CRE-bla Fsk 17%, 4MU fluor inactive, A350 autofl inactive, AID923 -1%, HSD17B inh inconclusive and HADH2 inh 2µM*.
For Cc1[nH]c2ccc(Br)cc2c(=O)c1CN1CCCCC1 the results were CRE-bla Fsk 7%, 4MU fluor inconclusive, A350 autofl inconclusive, AID923 -1%, HSD17B inh 9% and HADH2 inh 238%.
Screening CC(=O)N(c1ccc2oc(=O)sc2c1)S(=O)(=O)c1ccccc1 returned CRE-bla Fsk 2%, 4MU fluor inactive, A350 autofl inactive, AID923 -3%, HSD17B inh 16µM* and HADH2 inh 3.2µM*.
CC1CCCCN1CCCNC(=O)c1ccc(Cc2nc3ccccc3[nH]2)cc1 (centres undefined) was read as AID923 0%, HSD17B inh 9% and HADH2 inh -8%.
`CCOC(=O)c1cnc2c(C(=O)OC)cccc2c1NCCN1CCOCC1` gave CRE-bla Fsk inconclusive, 4MU fluor 1.9e-08M*, A350 autofl 2e-08M*, AID923 2%, HSD17B inh -13% and HADH2 inh -6%.
For COc1ccc(CCNC(=O)CSc2nnnn2-c2ccccc2)cc1 the results were CRE-bla Fsk -11%, AID923 2%, HSD17B inh 0% and HADH2 inh 0%.
Screening COCCNc1nc(-c2c(C)noc2C)nc2ccccc12 returned CRE-bla Fsk inconclusive, 4MU fluor inactive, A350 autofl inactive, AID923 1%, HSD17B inh inconclusive and HADH2 inh -16%.
Screening O=C(c1cccc(F)c1)N1CCC2(CC1)CN(C(c1ccccc1)c1ccccc1)C2 returned CRE-bla Fsk 3%, 4MU fluor inactive, A350 autofl inactive, AID923 0%, HSD17B inh 2% and HADH2 inh 6%.
For COCC#Cc1ccc(C2C(C)CCC3C(=O)N4C(CCC(C)C4c4ccc(C#CCOC)cc4)C(=O)N32)cc1 (centres undefined) the results were AID923 0%[11.5 µM], HSD17B inh -5%[11.4 µM] and HADH2 inh 0%[11.4 µM].
For CN[C@@H](CC(C)C)C(=O)N[C@@H]1C(=O)N[C@H](CC(N)=O)C(=O)N[C@H]2C(=O)N[C@H]3C(=O)N[C@H](C(=O)N[C@H](C(=O)O)c4cc(O)cc(O)c4-c4cc3ccc4O)[C@H](O)c3ccc(c(Cl)c3)Oc3cc2cc(c3O[C@@H]2O[C@@H](CO)[C@@H](O)[C@@H](O)[C@H]2O[C@H]2C[C@](C)(N)[C@H](O)[C@H](C)O2)Oc2ccc(cc2Cl)[C@@H]1O the results were CRE-bla Fsk 0%, 4MU fluor inactive, A350 autofl inactive, AID923 -4%, HSD17B inh 8% and HADH2 inh 5%.
CC(C)C[C@@H](CC(=O)N[C@@H](CCCN)CC(=O)N[C@@H]1CCNC[C@H]1C(=O)N[C@H](CC(=O)N[C@@H](CCC(=O)O)CC(=O)O)CC(C)C)NC(=O)[C@@H]1CCCC[C@H]1N was read as CRE-bla Fsk inconclusive and HADH2 inh -8%.
Screening COC(=O)c1sc2nc(CN3CCOCC3)nc(N3CCOCC3)c2c1C returned CRE-bla Fsk inconclusive, 4MU fluor inconclusive, A350 autofl inconclusive, AID923 2%, HSD17B inh -7% and HADH2 inh -2%.
Screening COC(=O)[C@@H]1[C@@H]2C[C@H]3c4[nH]c5cc(OC)ccc5c4CCN3C[C@@H]2C[C@H](OC(=O)c2cc(OC)c(OC)c(OC)c2)[C@H]1OC returned CRE-bla Fsk -11%[17.1 µM], 4MU fluor 2e-08M*, A350 autofl 1.6e-08M*, AID923 7%[25.7 µM], HSD17B inh -8%[25.6 µM] and HADH2 inh 8%[25.6 µM].
Screening COC(=O)c1ccc(C(NC(=O)OCc2ccccc2)/C(F)=C/[C@@H](C)C(=O)NC2CCCCC2)cc1 (some centres undefined) returned CRE-bla Fsk -7%, AID923 3%, HSD17B inh -3% and HADH2 inh 16%.
`COc1ncc2nc(-c3cn(C)c4ccccc34)c(=O)n(CCc3ccccc3)c2n1` gave CRE-bla Fsk inconclusive, 4MU fluor inactive, A350 autofl inactive, AID923 inconclusive, HSD17B inh 20% and HADH2 inh 9%.
`NCCc1ccn[nH]1` gave CRE-bla Fsk -10%[17.1 µM], 4MU fluor inactive, A350 autofl inactive, AID923 0%[25.7 µM], HSD17B inh -7%[25.6 µM] and HADH2 inh -4%[25.6 µM].
CCN(CC)CCCN(Cc1cc2cc3c(cc2[nH]c1=O)OCCO3)C(=O)Nc1ccc(F)cc1 was read as CRE-bla Fsk inconclusive, 4MU fluor 1.8e-07M*, A350 autofl 1.5e-07M*, AID923 3%, HSD17B inh 25µM* and HADH2 inh 2%.
c1cc2[nH]snc2c2nc(C3CC3)nc12 was read as CRE-bla Fsk 18%, 4MU fluor 1.6e-08M*, A350 autofl 1.6e-08M*, AID923 -2%, HSD17B inh inconclusive and HADH2 inh inconclusive.
Screening CCN(CC)CCCCn1c(-c2ccccc2)nc2c(Nc3ccccc3)nc(C)nc21 returned CRE-bla Fsk 10%, AID923 1%, HSD17B inh -6% and HADH2 inh 10%.

High-throughput results (PubChem BioAssay)
